# Experimental data as given in PubChem BioAssay AID2314 (National Center for Advancing Translational Sciences (NCATS), 2010).
# The whole screen tested about 300,000 compounds, of which about 37,000 (12%) were called active. Cut-off read from the data, not from the text of the source: active = max response mostly above about 13% (no sharp cut-off); inactive = mostly below about 14%. What follows is part of a selection rich in actives, with near analogues and random picks from the rest.
# Experiment: Cycloheximide Counterscreen for Small Molecule Inhibitors of Shiga Toxin; note: read at 38.3 µM for the half of the compounds with a filed dose; 0% is about no effect
# Conditions: cell reporter, cycloheximide protein synthesis inhibition counterscreen; stronger effect = higher value
row,SMILES,max response
1,CC(NC(=O)CSc1nc2c(cc1C#N)CN(C)CC2)c1ccccc1 (configuration not stated),-4.77% (inactive)
2,CC(C)(C)Nc1nc(-c2ccccn2)nc2ccccc12,-2.46% (inactive)
3,COc1ccc(-c2nn(-c3ccccc3)cc2C(=O)Nc2nc(CC(C)=O)ns2)cc1,9.17% (inactive)
4,COc1ccc(-n2cc(-c3ccccc3)c3c(=S)nc[nH]c32)cc1,-2.8% (inactive)
5,O=C(OCc1ccccc1F)c1ccc2c(c1)OCCO2,33% (active)
6,COc1cccc(C(=O)Nc2ccc(N3CCCC3)cc2)c1,30.8% (active)
7,Cn1cccc1C(=O)Nc1nccs1,18.6% (active)
8,CCCn1nc(NS(=O)(=O)c2ccc(F)cc2)c2cc3ccccc3nc21,-11.4% (inactive)
9,CCOC(=O)C1=C(c2ccccc2)NC(=O)NC1c1cc(OCC)c(O)c([N+](=O)[O-])c1 (configuration not stated),-1.22% (inactive)
10,O=C(NCc1ccccc1Cl)C1CCCN1S(=O)(=O)c1ccc(F)cc1 (configuration not stated),-3.67% (inactive)
11,COc1ccc(-c2nc(CS(=O)CC(=O)NCc3ccccc3)c(C)o2)cc1OC (configuration not stated),4.98% (inactive)
12,O=C(NC1CCN(Cc2ccccc2)CC1)c1c(F)cccc1F,-3.43% (inactive)
13,O=C(NCCCN1CCOCC1)c1ccc2c(c1)N(Cc1cccc(F)c1)C(=O)c1ccccc1S2,-7.81% (inactive)
14,COc1ccc(C2CC(c3ccccc3)=NN2C(=O)COC(=O)COc2ccccc2)cc1 (configuration not stated),2.88% (inactive)
15,O=c1oc2ccccc2c(NC2CCCCC2)c1NS(=O)(=O)c1ccc(Cl)cc1,-6.15% (inactive)
16,Cc1ccc(NC(=O)C(CC(=O)O)C2CCCO2)c(C)c1 (configuration not stated),-2.11% (inactive)
17,CCC(=O)Nc1nc(C)c(C(=O)Nc2cccc(Cl)c2)s1,16.2% (active)
18,C=CCn1c(SCc2c(C(=O)OC)sc(N)c2C(=O)OC)nnc1-c1ccc(Cl)cc1,-1.63% (inactive)
19,NC(=O)C1CCN(C(=O)/C(=C/c2ccco2)NC(=O)c2ccccc2)CC1,-1.45% (inactive)
20,Cc1ccc2cccc(S(=O)(=O)N3CCN(c4ccccc4F)CC3)c2n1,-1.96% (inactive)
21,CC(C)c1ccc(OCC(=O)N2CCN(C)CC2)c(Br)c1,11.3% (active)
22,Cc1ccc2cc(CCNC(=O)c3c(-c4ccccc4Cl)noc3C)c(=O)[nH]c2c1,-3.51% (inactive)
23,O=C(COc1ccc(-c2ccccc2)cc1)NN=C1CCCC1,-1.28% (inactive)

row,SMILES,max response
1,CC1(C)C2CCC1(CS(=O)(=O)NCCc1c[nH]c3ccccc13)C(=O)C2 (configuration not stated),-4.31% (inactive)
2,CCC(=O)Nc1ccc(C(=O)Nc2cc(C)on2)cc1,17.5% (active)
3,O=C1N=C(N2CCOCC2)S/C1=C\C=C/c1ccccc1,44.4% (active)
4,Cc1cc(=O)n2nc(N3CCCC(C(=O)NCc4cccc(Cl)c4)C3)sc2n1 (configuration not stated),-3.8% (inactive)
5,CC(C)C(=O)NCC(c1cccs1)S(=O)(=O)c1ccc(F)cc1 (configuration not stated),-4.81% (inactive)
6,CN1C(=O)C(CC(=O)Nc2ccccc2)S/C1=N/c1nccs1 (configuration not stated),-0.83% (inactive)
7,O=C(c1ccc[nH]c1=S)N1CCN(S(=O)(=O)c2ccc(Br)cc2Cl)CC1,-2.01% (inactive)
8,O=C(Nc1cccc(O)c1)c1ccc(C(=O)c2ccccc2)o1,40.5% (active)
9,Cc1noc(C)c1CSCC(=O)N(CCC(C)C)c1c(N)n(Cc2ccccc2)c(=O)[nH]c1=O,-1.36% (inactive)
10,CCC1(CC)NC(=O)N(CC(=O)OCC(=O)NC(=O)c2ccccc2)C1=O,-1.66% (inactive)
11,O=[N+]([O-])c1ccccc1NCc1ccccc1Cl,0.768% (inactive)
12,Cc1ccc(SCC(=O)NNC(=O)c2ccc(S(C)(=O)=O)cc2)cc1,5.01% (inactive)
13,CC(NC(=O)COc1ccc(-c2ccccc2)cc1)C1CCCO1 (configuration not stated),1.81% (inactive)
14,CCOc1ccc(C)cc1S(=O)(=O)NC1CCCCCC1,-2.48% (inactive)
15,C=CCn1c(SCC(N)=O)nnc1-c1cc2c(s1)CCC(CC)C2 (configuration not stated),29.3% (active)
16,CCCN(CCC)C(=O)C1c2ccccc2Oc2ccccc21,3.35% (inactive)
17,O=C(NCCN1CCOCC1)/C(=C/c1ccc(F)cc1)NC(=O)c1ccccc1,-4.36% (inactive)
18,Cc1nc(-c2ccc(NC(=O)c3cccs3)cc2)cs1,23.7% (active)
19,O=C(COc1cc(Cl)c(Cl)cc1Cl)NC(=O)NC1CCCC1,-3.88% (inactive)
20,CCCCSc1nnc2c(n1)OC=Nc1ccccc1-2,12.2% (inactive)
21,Cc1cc(SCc2c(F)cccc2Cl)nc(=O)[nH]1,6.03% (inactive)
22,CC1CCCCN1C(=O)CCS(=O)(=O)Cc1ccccc1 (configuration not stated),-0.307% (inactive)
23,COc1ccc(/C=C2/S/C(=N/N=C3\CC4CCC3(C)C4(C)C)NC2=O)cc1 (configuration not stated),8.52% (inactive)

row,SMILES,max response
1,Cc1nn(CC(=O)NCC2CCCO2)c(=O)c2cc3ccccc3n12 (configuration not stated),3.06% (inactive)
2,Cc1ccc2nc(-c3ccncc3)cc(C(=O)Nc3ccc4c(c3)OCCO4)c2c1,7.28% (inactive)
3,c1ccc2sc(N3CCNCC3)nc2c1,11.7% (inactive)
4,COC(=O)C1(C)NC(c2ccccc2OC)C2C(=O)N(c3ccccc3)C(=O)C21 (configuration not stated),-3.69% (inactive)
5,CC1CCN(CCCNC(=O)CN2C(=O)CSc3ccc(S(=O)(=O)N4CCCCC4)cc32)CC1,-0.237% (inactive)
6,Cc1nn(C)c(C)c1CN(C(=O)CCc1nnc(Cc2c[nH]c3ccccc23)o1)C(C)C,-2.58% (inactive)
7,CCc1ccccc1S(=O)(=O)Cc1ccc(C(=O)NCCc2ccccc2)o1,16% (inactive)
8,O=C(c1[nH]ncc1-c1ccc(Cl)cc1)C1CO1 (configuration not stated),16.3% (inactive)
9,CN(C)CCCNC(=S)N1CCC(c2nc3ccccc3[nH]2)CC1,-2.52% (inactive)
10,O=[N+]([O-])c1ccccc1/C=C/CN1CCCC(CO)C1 (configuration not stated),-1.17% (inactive)
11,CCOC(=O)C(C(=O)OCC)C(C#N)c1ccccc1 (configuration not stated),-1.71% (inactive)
12,Cc1cc(Br)ccc1NC(=S)NC1CCCC1,30.4% (active)
13,CSc1nc(-c2ccco2)nn1C(=O)CCc1ccccc1,-3.44% (inactive)
14,CCc1cccc(NC(=O)CCNS(=O)(=O)c2cccc3nonc23)c1,-2.33% (inactive)
15,Cc1cccc2cc3c(N)c(C(=O)N4CCCc5ccccc54)sc3nc12,-2.83% (inactive)
16,Cc1ccc(O)c(NC(=O)c2cc(-c3ccco3)on2)c1,17.2% (active)
17,CCOC(=O)CSc1nnc(-c2ccncc2)o1,1.84% (inactive)
18,Cc1ccccc1NC(=O)C1CCN(C(=O)NC2CCCCC2)CC1,-2.51% (inactive)
19,C=CCNC(=S)NNc1ncnc2sc3c(c12)CC(C)(C)OC3,-1.51% (inactive)
20,C=C(C)C(=O)Nc1cccc(C2=NOC3(C2)C[C@H](C(N)=O)N(C(=O)C(c2ccccc2)c2ccccc2)C3)c1 (some centres not stated),-6.93% (inactive)
21,CCOC(=O)c1ccc(NC(=O)c2nc[nH]c2C(=O)N[C@@H](CCCCNC(=O)OC(C)(C)C)C(=O)OC(C)(C)C)cc1,-6.86% (inactive)
22,CCc1nnc(NC(=O)C2CC(=O)N(c3ccc4c(c3)OCCO4)C2)s1 (configuration not stated),6.49% (inactive)
23,CC(CC(=O)Nc1ccc(F)cc1F)S(=O)(=O)c1ccc2c(c1)NC(=O)CO2 (configuration not stated),2.18% (inactive)

row,SMILES,max response
1,COc1ccc(OC)c(NC(=O)Cc2cccs2)c1,5.9% (inactive)
2,Cc1cc(C(F)F)nn1CC(=O)NC1CCCCCC1,6.8% (inactive)
3,CC(C)CNC(=O)C(=O)NCc1ccccc1,-1.62% (inactive)
4,COc1cc2c(cc1NC(=O)COC(=O)/C=C/c1ccccc1)oc1ccccc12,0.0459% (inactive)
5,COCCCNC(NC(=O)c1ccc(C)cc1)C(Cl)(Cl)Cl (configuration not stated),0.737% (inactive)
6,CCCc1cc(=O)[nH]c(SCC(=O)N2C(C)CCCC2C)n1 (configuration not stated),-2.36% (inactive)
7,O=C(c1cc(S(=O)(=O)N2CCOCC2)ccc1Cl)N1CCOCC1,-3.17% (inactive)
8,COc1ccc(-c2nnc3ccc(SCc4ccccc4)nn23)cc1,-1.33% (inactive)
9,O=C(Nc1ccccc1C(=O)N1CCCCC1)c1ccco1,-0.706% (inactive)
10,C=CCn1cc(Cl)cc(C(=O)Nc2ccccc2)c1=O,14.1% (active)
11,CCOc1ccc(OCC)c(-c2c(=O)n(OCc3ccc(Cl)cc3)c3ccccc3[n+]2[O-])c1,-2.89% (inactive)
12,COc1ccccc1C(=O)NCc1nnc(SC(C)C(=O)Nc2nccs2)n1C (configuration not stated),2.76% (inactive)
13,COc1ccccc1OCc1nnc(SCC(N)=O)n1-c1ccccc1,7.05% (inactive)
14,COc1ccc(C(=O)CSc2nnc(-c3ccco3)o2)cc1,11.4% (inactive)
15,COc1cc(OC)cc(C(=O)OCC(=O)Nc2ccc(F)cc2F)c1,1.53% (inactive)
16,CCc1ccc2nc3sc(C(=O)Nc4nnc(CC)s4)c(N)c3cc2c1,17.3% (inactive)
17,CN(CCC1CCOCC1)C(=O)CC1C(=O)NCCN1Cc1cccc(F)c1 (configuration not stated),-2.83% (inactive)
18,O=c1cc(CN2CCN(S(=O)(=O)/C=C/c3ccccc3)CC2)c2ccc(O)cc2o1,-1.39% (inactive)
19,Cc1ccn2cc(-c3nonc3C)cc2c1,11.7% (active)
20,COc1ccc(S(=O)(=O)NCCc2c[nH]c3ccccc23)cc1OC,2.61% (inactive)
21,CN(c1ccc(C(=O)NCCC2=CCCCC2)cc1)S(C)(=O)=O,35.4% (active)
22,CSCCNCc1cn(-c2ccc(F)cc2F)nc1-c1ccccc1C,-0.8% (inactive)
23,COCCNC(=O)c1ccc2nc(Cc3ccc(OC)c(OC)c3)oc2c1,32% (active)
